Source: PubChem BioAssay
Rows were chosen to be rich in hits. Some 2.6% of all compounds tested hit in one or more screens of this group.
Cruzain noTriton – blocks cruzain activity in detergent-free assay; purified cruzain, Z-FR-AMC fluorescence, no detergent; P25779; Potency, µM, without a hit: max response, negative = inhibition, most hits filed as inhibitors; 2.3% of 200,000 active; AID 1476;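 note: plate controls were enzyme without inhibitor for no effect and buffer without enzyme for full effect; nearly all actives have a fitted effect of over 40% in size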
Target sequence (P25779 123-467 limits assumed): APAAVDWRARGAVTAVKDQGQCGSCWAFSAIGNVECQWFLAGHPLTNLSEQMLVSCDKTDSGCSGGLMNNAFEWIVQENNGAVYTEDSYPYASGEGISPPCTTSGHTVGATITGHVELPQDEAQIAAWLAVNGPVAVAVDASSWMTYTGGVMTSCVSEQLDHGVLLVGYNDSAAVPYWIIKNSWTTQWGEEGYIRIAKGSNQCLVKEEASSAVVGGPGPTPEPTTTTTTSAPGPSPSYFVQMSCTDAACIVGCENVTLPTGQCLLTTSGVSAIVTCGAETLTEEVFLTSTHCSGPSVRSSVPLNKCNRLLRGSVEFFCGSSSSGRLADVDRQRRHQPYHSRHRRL
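Detergent-free condition (0.00005% Triton X-100) in acetate buffer pH 5.5 with DTT. 1.5 nM enzyme and compound were pre-mixed 15 min, then 2 uM Z-FR-AMC substrate added; reaction progress from fluorescence change between first and third reads (60 s).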
Cruzain Triton – blocks cruzain activity in presence of Triton detergent; Potency, µM, without a hit: max response, negative = inhibition, usual class: inhibitors; P25779; AID 1478; purified cruzain, Z-FR-AMC fluorescence, 0.01% Triton; 0.43% of 200,000 active;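 note: plate controls were neutral wells for no effect and buffer without enzyme for full effect; nearly all actives have a fitted effect of over 40% in size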
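15 min RT preincubation of 1.5 nM cruzain with compound, then 2 uM Z-FR-AMC added; kinetic AMC fluorescence, 60 s delta. Triton X-100 0.01%, pH 5.5.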
Active calls of the source: *; ? = inconclusive. Calls come from the whole dose curve; as a rule, active = well fitted curve in the direction sought with a large enough effect; inconclusive = small, poorly fitted or top-dose-only effect, or another doubt; inactive = no such curve, though single readings can be large; an effect the other way counts as inactive or inconclusive. Potency is the fitted concentration of half-maximal effect.

SMILES	Cruzain noTriton	Cruzain Triton
c1ccc(Nc2nc(N3CCOCC3)nc(N3CCOCC3)n2)cc1	-5%	-5%
COc1ccccc1C1C2=C(N=c3s/c(=C/c4cccc(OCC(=O)O)c4)c(=O)n31)c1ccccc1CC2 (stereo not given)	?	28µM*
CCN(CC)C(=O)c1ccc(NC(=O)Cn2nc(C)c3ccccc3c2=O)cc1	0%	0%
CCCCCCN(C(=O)CCCCCN1C(=O)NC(c2ccc(-c3ccccc3)cc2)C(C(=O)OCc2ccccc2)=C1C)C(C(=O)NCCCC)c1ccc(-c2ccccc2)cc1 (stereo not given)	?	-1%
C/C(=N/NC(=O)Cc1cccc2ccccc12)c1cccs1	5%	-8%
O=C(N/N=C\C=C\c1ccco1)c1cc(-c2ccc3ccccc3c2)n[nH]1	16µM*	-10%
O=C(COc1ccc(/C=N/NC(=O)CSCc2ccc([N+](=O)[O-])cc2)cc1)NCc1ccco1	-5%	-8%
CCOc1ccc(NC(=O)CN(C)CC(=O)Nc2ccccc2SC)cc1OCC	27%	-3%
O=C(NNC(=S)NC(=O)c1cccs1)c1ccc(NC(=O)c2ccccc2)cc1	20µM*	1%
COC(=O)c1ccc(C(NC(=O)OCc2ccccc2)/C(F)=C/[C@@H](C)C(=O)NCc2cc(F)cc(F)c2)cc1 (stereo not given in full)	-3%	-1%
COc1cc2c(cc1NC(=O)COC(=O)c1ccc(C(C)(C)C)cc1)oc1ccccc12	13µM*	-1%
CCOC(=O)c1sc(Nc2nc3c(F)cccc3s2)cc1C	16µM*	1%
COc1ccc(N2C(=O)CSC23CCC(C(C)(C)C)CC3)cc1 (stereo not given)	?	-8%
CCOC(=O)N1CCC(Nc2c(NCCCN(C)Cc3ccccc3)c(=O)c2=O)CC1	-8%	1%
Cc1ccc(CNC(=O)Cc2csc3ccccc23)cc1	-4%	-5%
COc1ccc(-c2cc(=O)c3ccc(F)cc3[nH]2)cc1	0%	0%
Cc1csc2nc(COC(=O)c3ccccc3NC(=O)COc3ccccc3F)cc(=O)n12	4%	0%
N#Cc1cccc(NC(=O)c2ccc3c(c2)N(Cc2cccc(Cl)c2)C(=O)c2ccccc2S3(=O)=O)c1	6.3µM*	-3%
COc1ccccc1Nc1nc(-c2sc(NC(=O)c3cccc(Cl)c3)nc2C)cs1	7.9µM*	11%
CC(C)N1C(=S)SC(C)(C)C1NO (stereo not given)	0%	-1%
CCOc1ccc(S(=O)(=O)N2CCc3ccccc3C2)cc1	-15%	0%
O=C(N/N=C/C=C/c1ccccc1)c1ccncc1	3%	-10%
COc1ccc(-c2cc(C(=O)NCc3ccc(C)cc3)c3cc(C(C)C)ccc3n2)cc1	1%	-1%
CCOC(=O)c1c(NC(=O)C2=C(C)NC(=S)NC2c2ccc(CC)cc2)sc(C)c1C (stereo not given)	10µM*	-5%
CN1/C(=C\C(=O)c2cccc(S(=O)(=O)N3CCCCC3)c2)C(C)(C)c2ccccc21	?	-1%
SMILES	Cruzain noTriton	Cruzain Triton
Cc1ccc(C2=NC(c3ccc(F)cc3)=Nc3ccc(C)cc3N2)cc1	25µM*	-1%
O=C(c1cc2nc(-c3ccco3)cc(C(F)(F)F)n2n1)N1CCc2ccccc2C1	?	-11%
COc1ccccc1Nc1sc(C(=O)c2ccc(F)cc2)c(N)c1S(=O)(=O)c1ccc(C)cc1	7.9µM*	-2%
COCC(=O)Nc1nnc(-c2cccs2)s1	3%	3%
CCCCNC(=O)c1cc(Sc2ccc(OCC)cc2)nc2ccccc12	-4%	0%
O=S(=O)(O)c1cc(N=Nc2cccc3ccccc23)c(O)c2ncccc12	-5%	3.5µM*
O=C(Cn1cc(S(=O)(=O)N2CCCC2)c(S(=O)(=O)N2CCCC2)c1)Nc1ccc(F)cc1	4%	-1%
O=C(Nc1cccc(Cl)c1)Nc1nc(-c2ccc(Cl)cc2)cs1	10µM*	1%
C#CCSC1=C(C#N)C(c2cccs2)C(C(=O)OCC)=C(C)N1 (stereo not given)	20µM*	-7%
O=C(N/N=C/c1cccc([N+](=O)[O-])c1)c1cc2ccccc2o1	?	-17%
COc1ccc(NC(=O)N2Cc3ccccc3CC2C(=O)NC(C)(C)C)cc1 (stereo not given)	-2%	1%
CCOC(=O)C1CN(S(=O)(=O)c2ccc(OC)cc2)c2cc(S(=O)(=O)CC)ccc2O1 (stereo not given)	?	-8%
CCCc1c(C)c2cccc(C)c2[nH]c1=O	-11%	3%
CCCOC(=O)c1ccc(-c2ccc(C=O)o2)cc1	-6%	-10%
Cc1ccccc1Nc1nnc(SCC(=O)NC(=O)Nc2ccc3c(c2)OCCO3)s1	?	-4%
Cc1ccc(-c2nnn3c2nc(NCCc2ccc(Cl)cc2)c2ccccc23)cc1	0%	0%
Cc1ccc(N2CCN(S(=O)(=O)c3cc(C(=O)Nc4cc(Cl)cc(Cl)c4)ccc3F)CC2C)cc1 (stereo not given)	2.5µM*	1%
Cc1cc(C(=O)CN2C(=O)NC3(CCCCC3C)C2=O)c(C)n1Cc1cccs1 (stereo not given)	32µM*	-4%
C=CCNC(=O)c1ccc(-c2nc(-c3ccc(Cl)c(Cl)c3)cs2)cc1	20µM*	3%
CCN(c1ccc(NC(=O)COC(=O)c2ccc(S(=O)(=O)N3CCCC3)cc2)cc1)C(C)C	-3%	1%
Cc1cccc(-n2c(/C=C/c3ccccc3O)nc3ccccc3c2=O)c1	?	-6%
COc1ccc(OC)c(N2Cc3ccccc3C2)c1	?	3%
CCCCOC(=O)c1ccc(NC(=O)/C(C#N)=C/c2ccc(-c3ccccc3)o2)cc1	25µM*	-4%
CN(Cc1ccccc1)c1ncnc2c1nnn2C	5%	0%
Cc1ccc(CNC(=O)/C=C/c2c(Cl)cccc2Cl)cc1	25µM*	0%
SMILES	Cruzain noTriton	Cruzain Triton
Cc1ccc(CN2CCCn3nc(C(=O)NCc4ccc(OC(C)C)cc4)cc3C2=O)cc1	?	-5%
CC(=O)Nc1sc(C)c(C)c1C(=O)OCC(=O)Nc1cc(S(=O)(=O)N2CCCCC2)ccc1Cl	25µM*	-5%
COc1ccc(OCC(=O)NC(=S)Nc2ccc3c4c(cccc24)CC3)cc1	?	-12%
O=C(NNC(=O)c1sc2cccc(Cl)c2c1Cl)NC1CCCCC1	-7%	-9%
COc1cc2c(cc1NC(=O)Cc1ccc(C)cc1)oc1ccccc12	0%	-10%
COc1cc2oc(=O)cc(-c3ccc(-c4ccc(C#N)cc4)cc3)c2c(OC)c1OC	35µM*	1%
COc1ccc(C(C(=O)NC2CCCC2)N(C(=O)c2snc(-c3ccc(F)cc3)c2N)c2ccccc2)cc1 (stereo not given)	7.9µM*	7%
Cc1nc(NC2=NCN(CCCN3CCOCC3)CN2)nc2c(C)cccc12	25µM*	?
CCNc1nc(SC)nc(N(C#N)CC(=O)OC)n1	13µM*	14µM*
O=C(CCn1cccn1)NCc1ccc(Cl)cc1	-12%	-2%
COc1ccc(Nc2nc(Cl)nc(NCCO)n2)cc1	12%	1%
COc1ccc(OC)c2sc(NC(=O)c3ccc(Cl)s3)nc12	-7%	5%
